In PubChem BioAssay AID488890 (Southern Research Specialized Biocontainment Screening …, 2010):
Among all 320,000 compounds or so, about 1,300 (0.41%) were called active. About 3% were inconclusive and are not listed. The rule behind the calls is not given here. The list is a sample of the results. Measured potencies and affinities stand elsewhere.

Assay: growth inhibition of non-replicating M. tuberculosis (AID 488890);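 note: plate controls were DMSO cells for no effect and high antibiotic wells for full effect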
Conditions: Mycobacterium tuberculosis non-replicating, at 25 µM, stronger effect = higher value

Row | Structure (SMILES) | inhibition [%]
1 | N#Cc1ccc(C23CC4(C2)[C@H](CN(Cc2ccc(C(F)(F)F)cc2)[C@@H]4c2ccccc2)C3c2ccccc2)cc1 (stereo not given in full) | 19.2
2 | Cc1cc(C)c(NC(=S)N2CCN(c3ccc([N+](=O)[O-])cn3)CC2)cc1C | -3
3 | OC/C(Br)=C(\Br)CO | -3.52
4 | CC(C)(C)NC(=O)c1ccc(NC(=O)C2COc3ccccc3O2)cc1 (stereo not given) | 45.9
5 | COc1ccc(OC)c(NC(=O)C2COc3ccccc3O2)c1 (stereo not given) | 30.6
6 | NC(=O)c1ccc(NC(=O)C2COc3ccccc3O2)cc1 (stereo not given) | 1.12
7 | COc1ccc(CNC(=O)C2COc3ccccc3O2)cc1 (stereo not given) | 72.5
8 | CCOC(=O)CN1C(=O)N[C@@H](c2ccccc2)C(C(=O)OC)=C1C | -18.9
9 | COCc1ccc(C(=O)N2CCCC(N3CCN(c4ccccc4C)CC3)C2)s1 (stereo not given) | 20.7
10 | O=C1C2C3C=CC(C3)C2C(=O)N1CC1CCCO1 (stereo not given) | -0.04
11 | NC(=O)CCn1c(C(=O)c2cc(Cl)c(N)c(Cl)c2)c2ccccc2[n+]1[O-] | 7
12 | O=C(Nc1cccnc1)C1OCCc2ccccc21 (stereo not given) | -3.68
13 | COCCn1c(SCC(=O)Nc2ccc(S(=O)(=O)N(C)C)cc2)nc2ccccc21 | 0.14
14 | COc1cccc(NC(=O)CCC2CCN(C(=O)C3CC=CCC3)CC2)c1 (stereo not given) | 6.11
15 | Cc1nc(-c2cccc(S(=O)(=O)N3CCCCC3)c2)cs1 | 3.4
16 | COc1ccccc1NC(=O)c1cc(-c2cc(OC)c(OC)c(OC)c2)nc2ccccc12 | 1.97
17 | C/C(=C\C(=O)c1ccc(Br)cc1)NNC(=O)c1ccc(O)cc1 | 67.2
18 | C/C(=C\C(=O)c1ccc(Br)cc1)NCc1ccccc1 | 52.8
19 | COc1ccc(/C(O)=C/C(=O)C(=O)NNC(=O)c2ccccc2)cc1 | 22.9
20 | COc1ccc(N/C(C)=C/C(=O)c2ccccc2)cc1 | 57.9
21 | CCOc1ccc(N2CC(C(=O)NCCCc3ccccc3)CC2=O)cc1 (stereo not given) | 24.1
22 | Cc1cccc(NC(=O)Cn2cnc3sc(C)c(S(=O)(=O)N4CCC(C)CC4)c3c2=O)n1 | 7.28

Row | Structure (SMILES) | inhibition [%]
23 | CCN1CCN(c2ccc(S(=O)(=O)N3CCOCC3)cc2NC(=O)c2sccc2C)CC1 | -12.4
24 | CC(=O)c1ccc(N2CCN(S(=O)(=O)c3cccc4nonc34)CC2)cc1 | 10.4
25 | O=C(O)CSc1ccccn1 | -10.9
26 | O=C(O)CCSc1ccccn1 | -2.61
27 | O=C(c1ccccc1)c1nnc(-c2ccncc2)o1 | 49.9
28 | O=C(c1nnc(-c2ccncc2)o1)c1ccccc1Cl | 72.4
29 | O=C(c1cccc(F)c1)N1CCC2(CC1)NCCc1[nH]cnc12 | -6.44
30 | CN(CC(O)COCc1cccs1)C1CCCCC1 (stereo not given) | 4.88
31 | c1ccc(-c2cc3c(ccc4nonc43)nn2)cc1 | 21
32 | O=C(O)c1cc(-c2ccccc2)nc2ccccc12 | -4.94
33 | Cc1ccc(NC(=O)CC(C)N2CCCC2)cc1 (stereo not given) | -3.18
34 | CC(NCC(O)COCc1ccc(Cl)cc1)c1ccccc1 (stereo not given) | 78.5
35 | NCC(O)COCCC12CC3CC(CC(C3)C1)C2 (stereo not given) | 8.67
36 | Cc1nnc(NC(=O)c2ccccc2NC(=O)c2ccccc2)s1 | 33.7
37 | O=C(Nc1nnc(C(F)(F)F)s1)c1cccnc1 | 27.8
38 | Cc1cc(-c2n[nH]c(=S)n2-c2ccccc2C)cs1 | -13.2
39 | COc1ccccc1NC(=O)COC(=O)/C=C/c1ccccc1[N+](=O)[O-] | 65.2
40 | COC(=O)COc1ccc(/C=C2/NC(=O)N(CC(=O)OC)C2=O)cc1 | 9.12
41 | CCN1C(=O)/C(=C/c2ccc(N3CCCC3)cc2)NC1=S | 52.1
42 | Cc1cc(C)n(-c2ccc(C(=O)Nc3cccc(S(=O)(=O)N4CCCC4)c3)cc2)n1 | -4.31
43 | C=CCn1c(SCC(=O)Nc2cc(C)cc(C)c2)nnc1-c1cnccn1 | -3.18
44 | CC[n+]1c(/C=C/Nc2ccccc2)oc2ccc(OC)cc21 | 35.5

Row | Structure (SMILES) | inhibition [%]
45 | CC[n+]1c(/C=C/Nc2ccccc2)oc2ccccc21 | 67.7
46 | Cc1cc(=O)oc2c3c(cc(OCC(=O)NCc4cccnc4)c12)OC(C)(C)CC3 | 7.63
47 | CC(=O)OCCc1c2ccccc2c(CCCN(C)C)c2ccccc12 | 41.4
48 | Cc1onc(-c2c(Cl)cccc2Cl)c1C(=O)OCC(=O)c1ccccc1 | 15.6
49 | Cc1onc(-c2c(Cl)cccc2Cl)c1COC(=O)c1ccc(Cl)cc1 | 16.1
50 | COc1c(F)c(F)cc2c(=O)c(C(=O)O)cn(C3CC3)c12 | 4.5
51 | Cc1c(-n2cc(C(=O)O)c(=O)c3cc(F)c(N4CCCC(O)C4)c(F)c32)c(=O)n(-c2ccccc2)n1C (stereo not given) | 0.14
52 | CC1CCc2cc(F)cc3c(=O)c(C(=O)O)cn1c23 (stereo not given) | 35.4
53 | CCOC(=O)c1cn(C2CC2)c2c(F)c(F)c(F)cc2c1=O | -13
54 | C=CCN(CC=C)C(=O)COC(=O)c1ccc(Sc2ncn[nH]2)c([N+](=O)[O-])c1 | 43.1
55 | Cc1ccc(-c2ccc(SCC(=O)N3CCc4ccccc43)nn2)cc1 | -0.83
56 | Cc1cc(NCCCn2ccnc2)n2nc(C)c(-c3ccc(Cl)cc3)c2n1 | -1.28
57 | CC(=O)Nc1ccc(Nc2cc(C(C)C)nc3c(-c4ccccc4)c(C)nn23)cc1 | 5.77
58 | CC(=O)Nc1ccc(Nc2cc(C)nc3c(-c4ccc(Cl)cc4)c(C)nn23)cc1 | 2.43
59 | CCCc1cc(N2CCCC2)n2nc(C)c(-c3ccccc3)c2n1 | 43.4
60 | Cc1nn2c(NCCCn3ccnc3)cc(C(C)C)nc2c1-c1ccccc1 | 75.8
61 | Cc1cc(NC2CCCC2)n2ncc(-c3ccccc3)c2n1 | 36.8
62 | CCCc1cc(N2CCN(c3ccccn3)CC2)n2nc(C)c(-c3ccccc3)c2n1 | 2.63
63 | Cc1cc(NCc2ccccc2)n2ncc(-c3ccccc3)c2n1 | 14.7
64 | Nc1cc(N2CCNCC2)c([N+](=O)[O-])cc1Cl | 6.14
65 | Cc1ccc(CNC(=O)C2CCCN(C(=O)N(C)C)C2)cc1 (stereo not given) | -2.88
66 | C=CCN1C(=O)c2ccc(C(=O)OCC(=O)Nc3ccccc3OC)cc2C1=O | -2.33

Row | Structure (SMILES) | inhibition [%]
67 | CC(=O)c1cc(CN2CCN(Cc3ccccc3)C(CCO)C2)cs1 (stereo not given) | 1.86
68 | Cc1cc(C(=O)N(C)CC(=O)Nc2ccc(Cl)c(C(F)(F)F)c2)no1 | 6.97
69 | Cc1c(NC(=O)COC(=O)Cn2cc(C(F)(F)F)ccc2=O)cccc1[N+](=O)[O-] | -1.08
70 | Cc1cc(C)n2nc(SCC(=O)N(Cc3ccccc3)C3CCS(=O)(=O)C3)nc2n1 (stereo not given) | -1.73
71 | Cc1cc(NCCC(C)C)n2nc(C)c(-c3ccccc3)c2n1 | 49.1
72 | Cc1cc(Nc2ccccc2)n2nc(C)c(-c3ccccc3)c2n1 | 15.2
73 | O=C(CC(=O)c1ccccc1)Nc1ccc(Cl)cc1 | 51.8
74 | Cc1ccc(O)c(C(=O)CC(=O)c2cccc(F)c2)c1 | -5.71
75 | COc1ccc(C(=O)CC(=O)c2ccccc2O)cc1OC | 22.7
76 | O=C(CCc1ccccc1)NNC(=O)c1cc(Cl)ccc1O | -5.64
77 | C/C(=N\NC(=O)CNc1cccc(Cl)c1C)C1CC1 | 2.17
78 | CC(=O)Nc1ccc(C(=O)N2CCN(S(=O)(=O)c3ccc4c(c3)OCCCO4)CC2)cc1 | -1.17
79 | Cc1sc(NC(=O)C2=COCCO2)nc1-c1ccc(Cl)cc1 | 3.57
80 | c1ccc(CN2CCN(c3cnc4ccccc4n3)CC2)cc1 | 3.95
81 | COc1cc(C(=O)NC(=S)NNC(=O)[C@H]2C[C@@H]2c2ccccc2)cc(OC)c1OC | 62.4
82 | COc1cc(OC)cc(C(=O)NC(=S)NNC(=O)[C@H]2C[C@@H]2c2ccccc2)c1 | 78.5
83 | CC(=O)NCCc1nc2cc(NS(=O)(=O)c3ccc(Cl)cc3)ccc2n1C | -19.6
84 | COCCCN(CC(=O)Nc1ccc(F)cc1)S(=O)(=O)c1cccs1 | 5.35
85 | NNC(=O)/C(=C/c1cccs1)NC(=O)c1ccccc1Cl | 1.61
86 | Nc1ccc(C(=O)Nc2ccc(OC(F)(F)C(F)F)c(NC(=O)c3ccc(N)cc3)c2)cc1 | 20.7
87 | CCN(CC)S(=O)(=O)c1ccc(NS(=O)(=O)c2ccc(OC)c([N+](=O)[O-])c2)cc1 | -6.27
88 | CCOC(=O)c1cn(CC)c2cc(N3CCN(C)CC3)c(F)cc2c1=O | -0.72

Row | Structure (SMILES) | inhibition [%]
89 | CCn1cc(C(=O)NN)c(=O)c2cc(F)c(N3CCN(C)CC3)cc21 | -3.82
90 | CCCCCCCC(=O)N1CCN(c2cc3c(cc2F)c(=O)c(C(=O)O)cn3CC)CC1 | 72.9
91 | O=C(O)c1cn(C2CC2)c2cc(N3CCN(S(=O)(=O)c4ccc5c(c4)OCCO5)CC3)c(F)cc2c1=O | 79.5
92 | CCCCCCCCCC(=O)N1CCN(c2cc3c(cc2F)c(=O)c(C(=O)O)cn3CC)CC1 | 6.5
93 | CCCCCCCCC(=O)N1CCN(c2cc3c(cc2F)c(=O)c(C(=O)O)cn3CC)CC1 | 62.8
94 | CCc1ccc(/C=N/NC(=O)Cc2ccc(OC)c(OC)c2)s1 | 9.54
95 | COC(=O)C1=C2SC(C)C(=O)N2C(N)=C(C#N)C1c1ccc(OC)c(OC)c1 (stereo not given) | 5.18
96 | CC(=O)c1ccc(NC(=O)CCC(=O)OCC(F)(F)C(F)F)cc1 | -4.72
97 | CC(=O)Nc1ccccc1OCc1cnc(Cl)s1 | 21
98 | Cc1cc(S(=O)(=O)Nc2cc(C)c(O)c(C)c2)c(C)s1 | 13
99 | COc1ccc(-c2cc(NCCc3ccncc3)n3ncnc3n2)cc1 | 24.4
100 | COc1ccc(-c2cc(NCc3ccccn3)n3ncnc3n2)cc1 | 55.9
101 | C[C@H](CO)N1C[C@H](C)[C@@H](CN(C)S(=O)(=O)c2ccccc2)Oc2ccc(NC(=O)C3CC3)cc2C1=O | 6.81
102 | Cc1cc(Br)ccc1SCC(=O)OCC(=O)NC1CCCC1 | 35.6
103 | CC(=O)Nc1ccc(C(=O)NNC(=O)c2cc([N+](=O)[O-])cc([N+](=O)[O-])c2)cc1 | 16.3
104 | Cc1csc(NC(=O)c2ccc(C(=O)Nc3nc(C)cs3)cc2)n1 | -7.26
105 | O=C(Nc1ccc(N2CCCCC2)cc1)c1cc([N+](=O)[O-])cc([N+](=O)[O-])c1 | 14.1
106 | O=C(Nc1ccc(NC(=O)c2cccc([N+](=O)[O-])c2)cc1)c1cccc([N+](=O)[O-])c1 | -7.47
107 | COc1ccc(NC(=O)c2cc([N+](=O)[O-])ccc2N2CCCCC2)cc1 | -7.4
108 | O=C(Nc1ccc([N+](=O)[O-])cc1)c1cncc(Br)c1 | 13.8
109 | Cc1csc(NC(=O)c2ccc(C)c([N+](=O)[O-])c2)n1 | 5.36
110 | COc1ccc(NC(=O)c2cc([N+](=O)[O-])ccc2N2CCCC2)cc1 | -2.99
